Results published in publication PMC7862700, “An all-to-all approach to the identification of sequence-specific readers for epigenetic DNA modifications on cytosine”.

Experiments:
Experiment in all cases: DAPPL (digital affinity profiling via proximity ligation, sequencing); 10 mM Tris-HCl pH 7.5, 50 mM NaCl, 1 mM DTT, 4% glycerol, room temperature, 30 min; GST-TFs on glutathione beads, 16-mer random dsDNA library, 0.1% formaldehyde crosslink after washing; high values mean tight binding
[1] = target: HSF1 (Homo sapiens, UniProt Q00613 1-529); details: protein: recombinant; tags: N-terminal GST; chain copies: 3; dsDNA, one strand shown
Sequence of HSF1 (Q00613 whole entry, the tested form may be a part): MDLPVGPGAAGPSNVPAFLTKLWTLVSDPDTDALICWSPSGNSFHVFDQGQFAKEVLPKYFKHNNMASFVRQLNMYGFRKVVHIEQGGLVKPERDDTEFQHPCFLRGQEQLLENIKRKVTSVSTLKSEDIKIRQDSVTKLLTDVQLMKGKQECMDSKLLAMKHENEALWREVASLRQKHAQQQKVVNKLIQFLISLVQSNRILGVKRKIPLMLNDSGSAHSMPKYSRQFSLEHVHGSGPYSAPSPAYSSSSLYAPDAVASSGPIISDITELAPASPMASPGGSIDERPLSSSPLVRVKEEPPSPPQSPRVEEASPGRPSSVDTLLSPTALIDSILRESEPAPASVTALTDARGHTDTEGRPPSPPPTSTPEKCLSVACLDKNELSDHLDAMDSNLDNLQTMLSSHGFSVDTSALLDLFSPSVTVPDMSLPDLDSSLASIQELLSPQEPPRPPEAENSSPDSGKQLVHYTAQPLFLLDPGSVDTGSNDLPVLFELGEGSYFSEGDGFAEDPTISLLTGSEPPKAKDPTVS
Summary of the method: (§1)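 Binding signal is given per hexamer as its read frequency for a factor divided by its frequency in the tag-only sample. GST-fused human transcription factors were expressed in yeast, captured on glutathione beads, barcoded with DNA and pooled with that sample, then incubated with 200 nmole of a 16-mer random double-stranded DNA library in Tris/NaCl/DTT/glycerol buffer for 30 min at room temperature. The pools were then washed, crosslinked, proximity-ligated, amplified by PCR and sequenced on an Illumina NextSeq500.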

[2] = target: CRX (Homo sapiens, UniProt O43186 1-299); details: protein: recombinant; tags: N-terminal GST; dsDNA, one strand shown
Sequence of CRX (O43186 whole entry): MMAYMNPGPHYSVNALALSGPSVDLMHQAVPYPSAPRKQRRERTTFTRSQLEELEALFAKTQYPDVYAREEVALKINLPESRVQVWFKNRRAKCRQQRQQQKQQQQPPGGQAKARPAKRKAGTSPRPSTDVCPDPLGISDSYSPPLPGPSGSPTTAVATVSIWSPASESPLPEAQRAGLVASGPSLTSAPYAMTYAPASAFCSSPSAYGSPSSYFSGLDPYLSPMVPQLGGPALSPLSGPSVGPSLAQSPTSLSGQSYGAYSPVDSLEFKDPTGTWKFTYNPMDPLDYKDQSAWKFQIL
Summary of the method: as §1

[3] = target: T1, SPDEF (Homo sapiens, UniProt O95238 1-335); details: protein: recombinant; tags: N-terminal GST; dsDNA, one strand shown
T1 sequence: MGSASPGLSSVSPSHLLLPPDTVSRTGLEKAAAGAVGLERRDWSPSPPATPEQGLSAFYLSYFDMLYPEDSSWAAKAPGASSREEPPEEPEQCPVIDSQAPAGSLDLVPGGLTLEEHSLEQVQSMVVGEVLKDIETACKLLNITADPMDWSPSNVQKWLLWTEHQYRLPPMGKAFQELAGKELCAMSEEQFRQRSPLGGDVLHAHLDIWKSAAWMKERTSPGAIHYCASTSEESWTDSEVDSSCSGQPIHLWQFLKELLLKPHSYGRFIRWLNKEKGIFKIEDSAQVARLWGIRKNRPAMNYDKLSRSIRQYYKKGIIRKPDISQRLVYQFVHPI
Summary of the method: as §1

[4] = target: T2, ELF5 (Homo sapiens, UniProt Q9UKW6-2 1-255); details: protein: recombinant; tags: N-terminal GST; dsDNA, one strand shown
T2 sequence: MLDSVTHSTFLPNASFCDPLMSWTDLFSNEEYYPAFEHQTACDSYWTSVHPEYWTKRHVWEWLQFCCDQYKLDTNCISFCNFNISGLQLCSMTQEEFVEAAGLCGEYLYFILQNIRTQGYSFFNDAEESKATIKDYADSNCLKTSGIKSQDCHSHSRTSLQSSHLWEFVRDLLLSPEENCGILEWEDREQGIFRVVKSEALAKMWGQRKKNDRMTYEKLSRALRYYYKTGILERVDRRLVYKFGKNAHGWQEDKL
Summary of the method: as §1

[5] = target: SPI1 (Homo sapiens, UniProt P17947 1-270); details: protein: recombinant; tags: N-terminal GST; dsDNA, one strand shown
Summary of the method: as §1

[6] = target: T3, FEV (Homo sapiens, UniProt Q99581 1-238); details: protein: recombinant; tags: N-terminal GST; dsDNA, one strand shown
T3 sequence: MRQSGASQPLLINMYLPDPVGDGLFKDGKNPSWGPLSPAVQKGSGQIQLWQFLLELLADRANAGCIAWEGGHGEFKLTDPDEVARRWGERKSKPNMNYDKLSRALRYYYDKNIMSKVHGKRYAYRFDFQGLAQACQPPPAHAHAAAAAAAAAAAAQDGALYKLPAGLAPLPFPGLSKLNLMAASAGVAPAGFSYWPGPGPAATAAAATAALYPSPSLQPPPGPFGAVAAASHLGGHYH
Summary of the method: as §1

Sequence | binding signal [1] | binding signal [2] | binding signal [3] | binding signal [4] | binding signal [5] | binding signal [6]
TGATTA | 1.58 fold enrichment (6-mer frequency, TF over GST control) | 2.23 fold enrichment (6-mer frequency, TF over GST control) | 1.01 fold enrichment (6-mer frequency, TF over GST control) | 1.03 fold enrichment (6-mer frequency, TF over GST control) | – | –
GGATCT | 1.07 fold enrichment (6-mer frequency, TF over GST control) | 1.15 fold enrichment (6-mer frequency, TF over GST control) | 1.54 fold enrichment (6-mer frequency, TF over GST control) | 1.17 fold enrichment (6-mer frequency, TF over GST control) | 1.02 fold enrichment (6-mer frequency, TF over GST control) | –
ATAAGT | 1.28 fold enrichment (6-mer frequency, TF over GST control) | 1.79 fold enrichment (6-mer frequency, TF over GST control) | 1.05 fold enrichment (6-mer frequency, TF over GST control) | – | 1 fold enrichment (6-mer frequency, TF over GST control) | –
TCAATC | 1.13 fold enrichment (6-mer frequency, TF over GST control) | 1.33 fold enrichment (6-mer frequency, TF over GST control) | – | – | 1.06 fold enrichment (6-mer frequency, TF over GST control) | –
TTAGAT | 1.49 fold enrichment (6-mer frequency, TF over GST control) | 2.04 fold enrichment (6-mer frequency, TF over GST control) | 1.08 fold enrichment (6-mer frequency, TF over GST control) | – | – | 1.01 fold enrichment (6-mer frequency, TF over GST control)
TGATAG | 1.02 fold enrichment (6-mer frequency, TF over GST control) | 1.01 fold enrichment (6-mer frequency, TF over GST control) | – | – | 1.01 fold enrichment (6-mer frequency, TF over GST control) | –
CATGCG | 1.07 fold enrichment (6-mer frequency, TF over GST control) | – | 1.01 fold enrichment (6-mer frequency, TF over GST control) | – | – | –
TAAGGG | 1.12 fold enrichment (6-mer frequency, TF over GST control) | 1.49 fold enrichment (6-mer frequency, TF over GST control) | – | 1.06 fold enrichment (6-mer frequency, TF over GST control) | – | 1 fold enrichment (6-mer frequency, TF over GST control)
GATTTA | 1.54 fold enrichment (6-mer frequency, TF over GST control) | 2.33 fold enrichment (6-mer frequency, TF over GST control) | 1.08 fold enrichment (6-mer frequency, TF over GST control) | – | – | –
GTTCGC | 1.12 fold enrichment (6-mer frequency, TF over GST control) | – | – | 1.01 fold enrichment (6-mer frequency, TF over GST control) | 1.04 fold enrichment (6-mer frequency, TF over GST control) | 1.06 fold enrichment (6-mer frequency, TF over GST control)
AGCTAG | 1.21 fold enrichment (6-mer frequency, TF over GST control) | 1 fold enrichment (6-mer frequency, TF over GST control) | – | – | 1.08 fold enrichment (6-mer frequency, TF over GST control) | –
TAGATA | 1.46 fold enrichment (6-mer frequency, TF over GST control) | 1.48 fold enrichment (6-mer frequency, TF over GST control) | 1.06 fold enrichment (6-mer frequency, TF over GST control) | – | – | –
GCTGGT | 1.06 fold enrichment (6-mer frequency, TF over GST control) | 1.05 fold enrichment (6-mer frequency, TF over GST control) | 1.2 fold enrichment (6-mer frequency, TF over GST control) | 1.09 fold enrichment (6-mer frequency, TF over GST control) | 1.19 fold enrichment (6-mer frequency, TF over GST control) | 1.1 fold enrichment (6-mer frequency, TF over GST control)
GCCCGA | 1.1 fold enrichment (6-mer frequency, TF over GST control) | – | – | – | 1.01 fold enrichment (6-mer frequency, TF over GST control) | 1.07 fold enrichment (6-mer frequency, TF over GST control)
GTAAGC | 1.04 fold enrichment (6-mer frequency, TF over GST control) | 1.51 fold enrichment (6-mer frequency, TF over GST control) | – | – | – | –
TAAGCA | 1.29 fold enrichment (6-mer frequency, TF over GST control) | 1.7 fold enrichment (6-mer frequency, TF over GST control) | 1.06 fold enrichment (6-mer frequency, TF over GST control) | 1.02 fold enrichment (6-mer frequency, TF over GST control) | – | 1.04 fold enrichment (6-mer frequency, TF over GST control)
ACCTAG | 1.21 fold enrichment (6-mer frequency, TF over GST control) | – | – | – | 1.02 fold enrichment (6-mer frequency, TF over GST control) | 1.03 fold enrichment (6-mer frequency, TF over GST control)
GATCTA | 1.41 fold enrichment (6-mer frequency, TF over GST control) | 1.41 fold enrichment (6-mer frequency, TF over GST control) | 1.1 fold enrichment (6-mer frequency, TF over GST control) | 1.05 fold enrichment (6-mer frequency, TF over GST control) | 1 fold enrichment (6-mer frequency, TF over GST control) | –
AGAACA | 2.37 fold enrichment (6-mer frequency, TF over GST control) | 1.22 fold enrichment (6-mer frequency, TF over GST control) | 1.03 fold enrichment (6-mer frequency, TF over GST control) | – | – | –
TCGCGT | 1.04 fold enrichment (6-mer frequency, TF over GST control) | – | – | – | 1 fold enrichment (6-mer frequency, TF over GST control) | –
TCAGAT | 1.21 fold enrichment (6-mer frequency, TF over GST control) | 1.45 fold enrichment (6-mer frequency, TF over GST control) | 1.07 fold enrichment (6-mer frequency, TF over GST control) | 1 fold enrichment (6-mer frequency, TF over GST control) | 1.08 fold enrichment (6-mer frequency, TF over GST control) | –
CGCCAT | – | – | – | 1.03 fold enrichment (6-mer frequency, TF over GST control) | 1.08 fold enrichment (6-mer frequency, TF over GST control) | –
ATGGGG | – | 1.03 fold enrichment (6-mer frequency, TF over GST control) | – | 1.1 fold enrichment (6-mer frequency, TF over GST control) | 1.11 fold enrichment (6-mer frequency, TF over GST control) | 1.05 fold enrichment (6-mer frequency, TF over GST control)
TTGGAT | 1.21 fold enrichment (6-mer frequency, TF over GST control) | 1.39 fold enrichment (6-mer frequency, TF over GST control) | 1.13 fold enrichment (6-mer frequency, TF over GST control) | – | – | 1 fold enrichment (6-mer frequency, TF over GST control)
GGTTCT | 1.54 fold enrichment (6-mer frequency, TF over GST control) | – | 1.01 fold enrichment (6-mer frequency, TF over GST control) | 1.01 fold enrichment (6-mer frequency, TF over GST control) | – | –
